Measurements from PubChem BioAssay (NCATS).
Inconclusive results are not listed. A call without a number means that no potency is given here. A number with no mark means an inactive call. Activity calls are given as the source filed them. Calls follow the shape of the dose curve; as a rule, active = well fitted inhibition curve with a large enough effect; inconclusive = small, poorly fitted or top-dose-only effect; inactive = no such curve, though single readings can be large or run the other way. Where a SMILES comes first, the peptide text is derived from it. [ ]: non-standard residue; d: D form. ξ: configuration not given here. ξLac(3-iPr) = CC(C)CC(O)C(=O)O; NMeV = CN[CH](C(=O)O)C(C)C; βAla = NCCC(=O)O

How the values were obtained:
[1] = system: Zika virus NS2B-NS3 protease (unlinked complex); experiment: Primary screen GU Rhodamine qHTS for Zika virus inhibitors: Unlinked NS2B-NS3 protease assay (AID 1347159); also: nearly all actives have a fitted effect of over 60% in size
Outline: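 Noncovalent NS2B hydrophilic domain/NS3 protease complex (25 nM final) in 10 mM Tris-HCl pH 8.0, 0.01% Tween 20, preincubated 15 min with compounds (up to 114 microM), then 1.5 microM Rhodamine110 substrate. Fluorescence change over 15 min fitted to 4-parameter Hill.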

[2] = system: Zika virus NS2B-NS3 protease (linked construct); experiment: Primary screen NINDS Rhodamine qHTS for Zika virus inhibitors (AID 1347160); also: nearly all actives have a fitted effect of over 55% in size
Outline: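 Purified NS2B-NS3 protease with the NS2B hydrophilic domain joined by a flexible linker (25 nM) in 10 mM Tris-HCl pH 8.0, 0.01% Tween 20, preincubated 15 min at RT with compound; Rhodamine110 peptide substrate 1.5 µM; fluorescence change over 15 min; 4-parameter Hill fit.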

Row | Compound | Potency [1] | Potency [2]
1 | CC[C@@H](N)CNc1ccnc(-c2cc(-c3cnn(C)c3)ccc2O)n1 | inactive | inactive
2 | C=CC(C)(C)c1[nH]c2cc3c(cc2c1CC1NC(=O)C2CCCN2C1=O)C=CC(C)(C)O3 (stereo not drawn) | inactive | inactive
3 | N#Cc1cc(F)cc(-c2nc(-c3ccccn3)no2)c1 | inactive | inactive
4 | Cc1nc(C)c(-c2ccc(C3CCC(CC(=O)O)CC3)cc2)nc1C(N)=O (stereo not drawn) | inactive | inactive
5 | Oc1ccc2nc(CN3CCC(Cc4ccccc4F)CC3)[nH]c2c1 | inactive | inactive
6 | CC(Oc1cc(-n2cnc3ccc(CN4CCN(C)CC4)cc32)sc1C(N)=O)c1ccccc1C(F)(F)F (stereo not drawn) | inactive | inactive
7 | Cc1ccc(NC(=O)c2ccc(CN3CC[C@H](N(C)C)C3)c(C(F)(F)F)c2)cc1Nc1nccc(-c2cncnc2)n1 | inactive | inactive
8 | CC(Cc1cc2c(c(C(N)=O)c1)N(CCCO)CC2)NCCOc1ccccc1OCC(F)(F)F (stereo not drawn) | inactive | inactive
9 | CC(=O)O[C@H]1CC[C@H](C)[C@@]2(C)[C@H](OC(C)=O)c3c(C)coc3C(=O)[C@H]12 | inactive | inactive
10 | CC(=O)C12OC(C)(C)OC1CC1C3CCC4=CC(=O)C=CC4(C)C3(F)C(O)CC12C (stereo not drawn) | inactive | inactive
11 | C/C=C/C=C/C(O)=C1\C(O)=C(C)C(=O)[C@@]2(C)OC(=O)[C@@](C)(NC(=O)/C=C/C(=O)O)[C@@H]12 | inactive | inactive
12 | Oc1ccc(CNc2ccccc2F)c2cccnc12 | inactive | inactive
13 | CCc1cnn2c(NCc3ccc[n+]([O-])c3)cc(N3CCCCC3CCO)nc12 (stereo not drawn) | inactive | inactive
14 | COc1cc(C(=O)O)ccc1OC1OC(CO)C(O)C(O)C1O (stereo not drawn) | inactive | inactive
15 | NC[C@@](O)(c1ccc(Cl)cc1)c1ccc(-c2cn[nH]c2)cc1 | inactive | inactive
16 | CN1CCN(C2CCC(n3cc(-c4ccc(Oc5ccccc5)cc4)c4c(N)ncnc43)CC2)CC1 (stereo not drawn) | inactive | inactive
17 | CC(=O)O[C@H]1CC(C)(C)CC2[C@@]13[C@H](O)C[C@]1(C)[C@@]2(CCC2[C@@]4(C)CC[C@H](O[C@@H]5OC[C@H](O[C@@H]6O[C@H](CO)[C@@H](O)[C@H](O)[C@H]6O[C@@H]6OC[C@@H](O)[C@H](O)[C@H]6O)[C@H](O)[C@H]5O[C@@H]5O[C@H](CO)[C@@H](O)[C@H](O)[C@H]5O)C(C)(C)C4CC[C@]21C)O[C@@H]3O (stereo partly drawn) | inactive | inactive
18 | O=C(c1cccc(Cl)c1F)N1CCN(Cc2cccc(Nc3nccs3)n2)CC1 | inactive | inactive
19 | CC1(C(=O)O)CCCC2(C)C3CCC4CC3(CCC12)CC4=O (stereo not drawn) | inactive | inactive
20 | Nc1nc2c(ncn2[C@@H]2O[C@H](CO)[C@@H](O)[C@H]2O)c(=O)[nH]1 | inactive | inactive
21 | COc1cc2c(cc1O)[C@H](c1ccc(O[C@@H]3O[C@H](CO)[C@@H](O)[C@H](O)[C@H]3O)c(OC)c1)[C@@H](CO)[C@](O)(CO)C2 | inactive | inactive
22 | CC1(C)CCC2(C(=O)OC3OC(CO)C(O)C(O)C3O)CCC3(C)C(=CCC4C5(C)CCC(OC6OC(C(=O)O)C(OC7OC(CO)C(O)C(O)C7O)C(OC7OC(CO)C(O)C(O)C7O)C6O)C(C)(C)C5CCC43C)C2C1 (stereo not drawn) | inactive | inactive
23 | CC(=O)c1cc2c(cc1O)OC(C)(C)C=C2 | inactive | inactive
24 | C[C@H](NC(c1cccc2[nH]c(=O)c(=O)[nH]c12)P(=O)(O)O)c1ccc(Br)cc1 (stereo partly drawn) | inactive | inactive
25 | CC(=O)CC1CCC(C(C)C(=O)OCC(O)CO)O1 (stereo not drawn) | inactive | inactive
26 | CC1=C2C(O)C(=O)OC(c3ccoc3)C2(C)CCC1O (stereo not drawn) | inactive | inactive
27 | Cc1cc(O)cc(O[C@@H]2O[C@H](CO)[C@@H](O)[C@H](O)[C@H]2O)c1 | inactive | inactive
28 | CC(=O)O[C@@H]1C[C@H](O)[C@@]23CO[C@H](O)[C@]1(C)C2C[C@@H](O)[C@]1(C)C3C(=O)[C@H](OC(C)=O)[C@@]2(C)[C@H](c3ccoc3)C[C@H]3O[C@]321 (stereo partly drawn) | inactive | inactive
29 | CC(C)CC1OC(=O)C2CCCN2C(=O)CCNC(=O)C(Cc2ccccc2)NC(=O)C(C(C)C)N(C)C(=O)C(C(C)C)N(C)C1=O (stereo not drawn) (cyclo([ξLac(3-iPr)][NMeV][NMeV]F[βAla]P); configuration not given here) | inactive | inactive
